Our source for the activation values is PubChem BioAssay AID623901 (Broad Institute, 2012).

In all, about 340,000 compounds went through this assay and about 470 (0.14%) were called active. What follows is part of a selection rich in actives, with near analogues and random picks from the rest. Unmarked numbers belong to inactive results.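 How the source made its calls: active means mean activation of 30% or more, with every replicate also reaching 30%; inconclusive means mean activation of 30% or more but some replicate falls short; inactive means the rest.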

The test is described as follows: small molecules raising miR-122 sensor signal – cell-based, Huh7 psiCHECK-miR122, Renilla luciferase, single point, primary screen (AID 623901).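 Further: 0% = median of neutral control wells and 100% = median of positive control wells; higher luciferase signal means stronger suppression of miR-122 activity.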 The settings on record: 48 h, at 12.5 µM, hits give high values.
As for `CO[C@@H]1CN(C)C(=O)c2ccc(NC(=O)C3CCC3)cc2OC[C@H](C)NC[C@H]1C`, the activation is 1.3%. In the case of `Cc1cccc(-n2ncc(Cl)c(Cl)c2=O)c1`, the activation was 69.6% (active).

Consider `C[C@H](CO)N1C[C@H](C)[C@H](CN(C)C(=O)Nc2cccc3ccccc23)Oc2ncc(C#Cc3ccccc3)cc2C1=O`, for which the activation is 8.08%. For `CNC(=O)C[C@@H]1CC[C@H]2[C@H](COc3ccc(NC(=O)c4cccc(OC)c4)cc3C(=O)N2C)O1`, the activation is 50% (active). To `COCC#Cc1cnc2c(c1)C(=O)N([C@@H](C)CO)C[C@@H](C)[C@@H](CN(C)S(=O)(=O)c1cccc(OC)c1)O2` belongs -3.48%; to `O=C(CC(O)(C(F)(F)F)C(F)(F)F)Nc1ccc(Cl)c(Cl)c1`, 63% (active); to `COCCn1c(SCC(=O)c2[nH]c(C)c(C(C)=O)c2C)nc2ccccc2c1=O`, -272%. For `C[C@H]1CN([C@@H](C)CO)S(=O)(=O)c2ccc(Br)cc2O[C@H]1CN(C)Cc1ccccn1`, the activation is 4.93%. To `C[C@H](CO)N1C[C@H](C)[C@@H](CN(C)Cc2cncnc2)Oc2cc(-c3ccccc3)ccc2S1(=O)=O` belongs -27.5%. The same measure for `C[C@H](O)C#Cc1ccc2c(c1)O[C@@H](CN(C)Cc1cncnc1)[C@H](C)CN([C@H](C)CO)S2(=O)=O`: 0.702%; for `C[C@H](O)C#Cc1ccc2c(c1)O[C@H](CN(C)C)[C@@H](C)CN([C@H](C)CO)S2(=O)=O`: 4.16%; for `CO[C@H]1CN(C)C(=O)c2ccc(NC(=O)C3CCC3)cc2OC[C@@H](C)NC[C@H]1C`: 2.77%. As for `CCC(=O)N1C[C@@H](C)[C@@H](OC)CN(C)C(=O)c2ccc(NC(=O)C3CCCCC3)cc2OC[C@H]1C`, the activation is -2.5%. Take `CCC(=O)N1C[C@@H](C)[C@@H](OC)CN(C)C(=O)c2ccc(NC(=O)C3CCCCC3)cc2OC[C@@H]1C`: the activation was 0.432%.

For `COc1cccc(S(=O)(=O)N(C)C[C@@H]2Oc3cc(C4=CCCCC4)ccc3S(=O)(=O)N([C@H](C)CO)C[C@H]2C)c1`, the activation was 36.2% (active).

Regarding `CC(C)C#Cc1ccc2c(c1)O[C@@H](CN(C)C(=O)CN(C)C)[C@@H](C)CN([C@H](C)CO)S2(=O)=O`, the activation was 1.71%. To `C=CCNC(=O)c1ccccc1NC(=O)c1ccc(Cl)c(S(=O)(=O)Nc2cccc(C)c2C)c1` belongs -155%; to `CCC(=O)N(C)C[C@@H]1Oc2cc(C#Cc3cccnc3)ccc2S(=O)(=O)N([C@H](C)CO)C[C@@H]1C`, -5.93%; to `C[C@@H]1CN([C@@H](C)CO)S(=O)(=O)c2ccc(C#CCC3CCCC3)cc2O[C@H]1CN(C)C(=O)CC1CC1`, -4.63%. The same measure for `Cc1cc(C(C)(C)C)cc(S(=O)(=O)Nc2ccc(C(=O)O)cc2)c1C`: -165%; for `Cn1c(NC(=O)c2ccco2)c(-c2ccccc2Cl)c(=O)c2ccccc21`: 66.3% (active).

For `C[C@@H]1CN([C@H](C)CO)C(=O)c2cc(C#CC3CCCC3)cnc2O[C@@H]1CN(C)C(=O)C1CCC1`, the activation is -4.13%. Regarding `COc1ccccc1CNc1nc(Nc2ccccc2Cl)c2sccc2n1`, the activation is 44.5% (active).

Turning to `COCC(=O)N(C)C[C@@H]1Oc2ncc(C#Cc3ccccc3OC)cc2C(=O)N([C@@H](C)CO)C[C@H]1C`, the activation is 5.1%. For the compound `O=C(NCCCn1ccnc1)c1cc(-c2ccccc2)on1`, the activation was -98.4%. To `CC1=C(C)CC(C(=O)NNC(=O)c2ccccc2O)C(C(=O)O)C1` (stereo not given) belongs -151%; to `O=C(NC(Nc1nc2ccc([N+](=O)[O-])cc2s1)(C(F)(F)F)C(F)(F)F)c1ccccc1`, 45.7% (active).

Consider `C[C@@H]1CN([C@@H](C)CO)S(=O)(=O)c2ccc(-c3cccc(C(=O)N(C)C)c3)cc2O[C@@H]1CN(C)C(=O)Nc1ccccc1`, for which the activation was -16.6%.

Take `O=C(CCc1ccc(S(=O)(=O)NC2CCCCC2)cc1)NCc1ccccc1`: the activation was -101%. The same measure for `C[C@@H]1CN([C@H](C)CO)C(=O)c2cccc(NS(=O)(=O)c3cn(C)cn3)c2O[C@H]1CN(C)CC1CC1`: -0.457%; for `COCC(=O)Nc1ccc2c(c1)OC[C@H](C)NC[C@H](C)[C@H](OC)CN(C)C2=O`: -0.878%; for `COc1ccc(OC)c(S(=O)(=O)Nc2cccc(-c3ccc4nncn4n3)c2)c1`: -333%. For the compound `CC(C)c1cc(C(=O)O)n[nH]1`, the activation was -143%. The same measure for `CCC(=O)Nc1ccc2c(c1)OC[C@H](C)N(Cc1ccccc1F)C[C@H](C)[C@@H](OC)CN(C)C2=O`: 3.89%.

For the compound `C[C@@H]1CN([C@H](C)CO)C(=O)c2cc(C#CCN(C)C)cnc2O[C@H]1CN(C)C(=O)Cc1ccncc1`, the activation was 2.45%. To `C[C@@H]1CN([C@H](C)CO)C(=O)c2cc(C#CC3(O)CCCC3)cnc2O[C@H]1CN(C)Cc1ccncc1` belongs -9.22%; to `C/C=C/c1ccc2c(c1)O[C@H](CN(C)C(=O)Nc1ccc(OC)cc1)[C@@H](C)CN([C@H](C)CO)S2(=O)=O`, -21.8%. The same measure for `CC1CCCCC1NC(=O)/C(C#N)=C/C=C/c1ccccc1[N+](=O)[O-]` (stereo not given): -102%; for `C[C@@H]1CN([C@H](C)CO)C(=O)c2cc(-c3ccncc3)cnc2O[C@@H]1CN(C)C(=O)Cc1cccnc1`: -6.69%. The same measure for `C[C@H]1CN([C@@H](C)CO)S(=O)(=O)c2ccc(C#Cc3ccccc3F)cc2O[C@@H]1CN(C)C(=O)c1ccc2c(c1)OCO2`: 48% (active); for `COc1ccc(C(=O)Nc2ccccc2C(=O)N/N=C/c2ccccc2OC)cc1`: -115%. As for `C[C@H](CO)N1C[C@H](C)[C@H](CN(C)C(=O)C2CCOCC2)Oc2ncc(C#Cc3ccccc3F)cc2C1=O`, the activation was -1.81%. The same measure for `COc1ccc(C#Cc2cnc3c(c2)C(=O)N([C@@H](C)CO)C[C@H](C)[C@@H](CN(C)CC2CCOCC2)O3)cc1`: 0.272%.

In the case of `Cc1ccccc1-c1cnc2c(c1)C(=O)N([C@H](C)CO)C[C@H](C)[C@@H](CN(C)C(=O)c1ccccc1)O2`, the activation was 2.61%. The same measure for `CCCC(=O)Nc1ccc2c(c1)C(=O)N(C)C[C@H](OC)[C@@H](C)CN[C@H](C)CO2`: 1.08%.
